# Data as given in PubChem BioAssay (NCATS).
# Results filed as inconclusive are left out. Where a call stands in place of a potency, no number is given. The source made the active and inactive calls. The call rests on the fitted dose curve; in most records, active means well fitted inhibition curve with a large enough effect; inconclusive means small, poorly fitted or top-dose-only effect; inactive means flat fitted curve, though single readings scatter.
# Biological target: Calcium and integrin-binding protein 1 (Homo sapiens) (UniProt Q99828)
# Sequence (Q99828 whole entry, looked up): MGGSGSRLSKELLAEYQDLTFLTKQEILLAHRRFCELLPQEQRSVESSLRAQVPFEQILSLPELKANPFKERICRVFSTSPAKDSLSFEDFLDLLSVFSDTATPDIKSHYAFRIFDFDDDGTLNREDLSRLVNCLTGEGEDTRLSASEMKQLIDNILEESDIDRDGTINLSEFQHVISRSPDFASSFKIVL
# Assay: Primary qHTS for Identification of Calcium Integrin Binding Protein 1 (CIB1) Competitor (AID 1508620);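 further: GST tagged CIB1 binding a fluorescein labelled alphaIIb integrin peptide tracer; top concentration of the series differs between compounds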
# Details: CIB1-GST / FITC-alphaIIb peptide fluorescence polarization; series mostly up to 114 µM
# Description: Assay Provider: Ulhas P. Naik, PhD Sidney Kimmel Medical College Thomas Jefferson University, Philadelphia, PA Primary function of platelets is to maintain hemostasis. At the site of vascular injury, platelets adhere to adhesive proteins such as collagen and von Willebrand factor. Adherent platelets are activated and generate soluble platelet agonists such as thrombin, ADP and thromboxane A2. Following exposure of circulating platelets to these agonists, results in platelet shape change, granule secretion and activation of platelet integrin alphaIIb-beta3. Ligand binding to activated integrin alphaIIb-beta3 triggers outside-in signaling, leading to platelet aggregation, stabilization of platelet plug, and clot retraction. Upon atherosclerotic plaque rupture also causes platelet plug formation, which underlies a number of cardiovascular diseases such as myocardial infraction and stroke. A number of anti-platelet drugs such as aspirin, clopidogrel, prasugrel, vorapaxar, and eptifibatide are currently available to prevent the thrombotic complications. However, these anti-platelet agents have several limitations including inherent variability in individual responses, developing resistance, and serious bleeding side effects. For these reasons they are not suitable for long-term protection. Based on the experiences with current anti-platelet drugs, it appears that the most useful therapeutic approach is to intersect the secondary responses such as integrin outside-in signaling or recruitment of platelets by TxA2 and secreted ADP. Compounds, which can largely preserve the primary hemostatic function of platelets but inhibit secondary response will be most desired therapeutic agents for treatment of cardiovascular disease. CIB1 is a calcium integrin binding protein, which specifically interact with the alphaIIb subunit of integrin alphaIIb-beta3. Binding of CIB1 to alphaIIb regulates the outside-in signaling in platelets, which is needed for thrombus stabilization and thrombus growth. […] Therefore, we propose that discovery of a small molecule that can prevent the association of CIB1 and alphaIIb-beta3 will be a potential anti-platelet agent that can block the thrombus formation without undue effect on hemostasis. Reference: [1] Naik MU, Nigam A, Manrai P, et al. CIB1 deficiency results in impaired thrombosis: the potential role of CIB1 in outside-in signaling through integrin alpha IIb beta 3. J Thromb Haemost.
# PROTOCOL TABLES SEQUENCE No. (1, 2, 3, etc.); […] (e.g., Cells, Incubation, Reagent, etc.); VALUE and DESCRIPTION. 1; Reagent; 3 uL; Protein or buffer (4/3x) 2; Compound; 46 nL; Control inhibitor / compound library 3; Time; 15 min; Room temperature incubation 4; Reagent; 1 uL; Fluorescent labeled peptide (4x) 5; Time; 1000 rpm; Centrifuge 6; Time; 15 min; Room temperature incubation 7; Detection; Ex 480/ Em 540; ViewLux Fluorescence Read NOTES (numbers refer to sequence above) 1; Protein Mixture: C1B1-GST (final concentrations of 1 uM). […] 3; Room temperature incubation. 4; Fluorescent Labeled Peptide: FITC-aIIb (final concentration of 100 nM). Sequence of alphaIIb peptide: Acetyl-[…]-FITC (purity is 95.83%). 5; Centrifuge 1000 rpm (164 g) for 15 seconds. 6; Room temperature incubation. 7; ViewLux Fluorescent Polization Read: excitation = 480(20) / emission = 540(25) S and P; FITC Dichroic mirror.
Compound,Potency,"activity change, negative = inhibition"
CCc1cc(Cl)c(OC)c(C(=O)NC[C@@H]2CCCN2CC)c1O,inactive,
O=C1[C@H](CC[C@H](O)c2ccc(F)cc2)[C@@H](c2ccc(O)cc2)N1c1ccc(F)cc1,inactive,
O=C(NCCc1c[nH]c2ccccc12)c1cccnc1,inactive,
CC(C)(Cc1c[nH]c2ccccc12)NCC(O)COc1ccccc1C#N (stereo not given),inactive,
Cc1cc(NS(=O)(=O)c2ccc(N)cc2)nc(C)n1,inactive,
O=C(Nc1ncc([N+](=O)[O-])s1)c1cccs1,inactive,
CC(C)(C)NC[C@H](O)COc1cccc2c1CCCC2=O,inactive,
C#C[C@]1(O)CC[C@H]2[C@@H]3[C@H](C)CC4=C(CCC(=O)C4)[C@H]3CC[C@@]21C,inactive,
Cc1cccc(C)c1NC(=O)CN1CCCCCC1,inactive,
OC(C#CCN1CCCC1)(c1ccccc1)c1ccccc1,inactive,
Nc1ccc(S(=O)(=O)NCc2ccccc2)cc1,inactive,
O=[N+]([O-])c1cccc(S(=O)(=O)NCCNS(=O)(=O)c2cccc([N+](=O)[O-])c2)c1,inactive,
NC(=O)n1c(O)c(C(=O)c2cccs2)c2cc(Cl)ccc21,inactive,
CCc1nn(CCCN2CCN(c3cccc(Cl)c3)CC2)c(=O)n1CCOc1ccccc1,inactive,
Cc1ccc2c(Br)cc(Br)c(O)c2n1,inactive,
Nc1ccc(S(=O)(=O)Nc2cnc3ccccc3n2)cc1,inactive,
COc1cc(N)c(Cl)cc1C(=O)NC1CCN(Cc2ccccc2)CC1,inactive,
c1ccc(-c2nc[nH]c2-c2ccccc2)cc1,inactive,
CC(C)NCC(O)c1ccc2ccccc2c1 (stereo not given),inactive,
O=C(O)P(=O)(O)O,inactive,

Compound,Potency,"activity change, negative = inhibition"
CCN[C@@H]1C[C@H](N)[C@@H](OC2OC(CN)=CCC2N)[C@H](O)[C@H]1O[C@H]1OC[C@](C)(O)[C@H](NC)[C@H]1O (stereo not given in full),,1.28% [at 1.07 µM] (inactive)
CCOC(=O)[C@@](C)(N)Cc1ccc(O)c(O)c1,inactive,
OCc1ccccn1,inactive,
COc1cc(O)c(C(=O)c2ccccc2)cc1S(=O)(=O)O,inactive,
O=C(O)Cc1csc(-c2ccc(Cl)cc2)n1,inactive,
CCCCCCCCOc1ccc(C(=O)c2ccccc2)c(O)c1,inactive,
CCCCc1cc2ccccc2c(OCCN(C)C)n1,inactive,
CN(C)CCOC(=O)C(c1ccccc1)C1(O)CCCC1 (stereo not given),inactive,
Nc1nc(-c2ccccc2)c(Br)c(=O)[nH]1,inactive,
CCOC(=O)C(C#N)=C(c1ccccc1)c1ccccc1,inactive,
Cc1ccc(O)c([C@H](CCN(C(C)C)C(C)C)c2ccccc2)c1,inactive,
CCCCCCCCCCC[C@@H](C[C@@H]1OC(=O)[C@H]1CCCCCC)OC(=O)[C@H](CC(C)C)NC=O,inactive,
Cc1ccc(S(=O)(=O)NC(=O)NC2CCCC2)cc1,inactive,
CC(C)(C)NC[C@H](O)COc1nsnc1N1CCOCC1,inactive,
CCNC(=O)NCc1cccc(Cl)c1,inactive,
Cc1cccc(C)c1NC(=O)c1ccccc1C(=O)O,inactive,
C=C[C@@]1(C)CC(=O)[C@]2(O)[C@@]3(C)[C@@H](O)CCC(C)(C)[C@@H]3[C@H](O)[C@H](OC(C)=O)[C@@]2(C)O1,inactive,
NCc1ccccc1Sc1ccccc1CO,inactive,
O=C1OC(CN2CCOCC2)CN1/N=C/c1ccc([N+](=O)[O-])o1 (stereo not given),inactive,
FC(F)(F)C(F)(F)C(F)(F)C(F)(F)C(F)(F)C(F)(F)C(F)(F)C(F)(F)Br,inactive,
